Molecules are shown by their SMILES. Several values for one entry are separate records, joined by “and”; a condition that tells them apart may be missing. Equal values may be shown once. Results filed as inconclusive are left out. A call without a number means that no potency is given here. Some structures have more than one record in an assay (separate samples or runs), and their calls can disagree. Activity calls are given as the source filed them. Calls follow the shape of the dose curve; as a rule, active = well fitted activation curve with a large enough effect in the repeat runs; inconclusive = weak or mixed curves; inactive = no such curve, though single readings can be large or run the other way.
Potency is read from the fitted curve at half-maximal effect.

Aryl hydrocarbon receptor (Homo sapiens), sequence (P35869 whole entry, looked up): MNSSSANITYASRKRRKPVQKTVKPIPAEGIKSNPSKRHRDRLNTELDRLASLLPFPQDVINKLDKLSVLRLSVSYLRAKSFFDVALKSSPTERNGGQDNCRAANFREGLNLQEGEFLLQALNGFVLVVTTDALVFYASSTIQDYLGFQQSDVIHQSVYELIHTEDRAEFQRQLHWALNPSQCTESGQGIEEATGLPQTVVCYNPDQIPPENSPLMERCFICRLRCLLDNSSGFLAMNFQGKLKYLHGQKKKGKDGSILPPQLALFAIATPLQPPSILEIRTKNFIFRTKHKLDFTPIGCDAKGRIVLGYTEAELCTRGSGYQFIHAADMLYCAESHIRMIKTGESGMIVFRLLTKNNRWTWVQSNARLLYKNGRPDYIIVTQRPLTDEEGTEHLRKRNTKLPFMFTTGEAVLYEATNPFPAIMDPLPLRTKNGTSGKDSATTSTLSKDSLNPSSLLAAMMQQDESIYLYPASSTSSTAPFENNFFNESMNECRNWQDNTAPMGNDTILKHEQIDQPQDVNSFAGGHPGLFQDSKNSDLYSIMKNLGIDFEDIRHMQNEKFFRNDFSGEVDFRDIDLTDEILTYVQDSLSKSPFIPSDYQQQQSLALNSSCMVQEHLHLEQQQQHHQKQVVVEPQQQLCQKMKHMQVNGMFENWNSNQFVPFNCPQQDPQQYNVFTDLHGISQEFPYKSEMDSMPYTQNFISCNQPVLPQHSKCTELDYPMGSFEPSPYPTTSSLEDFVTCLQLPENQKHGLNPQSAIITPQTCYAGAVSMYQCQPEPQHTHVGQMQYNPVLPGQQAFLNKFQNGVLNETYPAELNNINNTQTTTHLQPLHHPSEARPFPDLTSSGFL

This assay has as its target Aryl hydrocarbon receptor (Homo sapiens) (UniProt P35869). Kind of assay: qHTS assay to identify small molecule that activate the aryl hydrocarbon receptor (AhR) signaling pathway (AID 743085). Also: nearly all actives have a fitted effect of over 15% in size.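 As to activation: HG2L7.5c1 human HepG2 liver cells with stably integrated DRE-driven firefly reporter.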 Conditions: HepG2 AhR-luc (HG2L7.5c1), luciferase, 24 h; series mostly up to 70.3 µM. The text has this:
U.S. Tox21 Program National Center for Advancing Translational Sciences [NCATS] NIH Chemical Genomics Center [NCGC] U.S. Environmental Protection Agency [EPA] National Institutes of Environmental Health Sciences [NIEHS] National Toxicology Program [NTP] U.S. Food and Drug Administration [FDA] Tox21 Assay overview: The Aryl hydrocarbon Receptor (AhR), a member of the family of basic helix-loop-helix transcription factors, is crucial to adaptive responses to environmental changes. AhR mediates cellular responses to environmental pollutants such as aromatic hydrocarbons through induction of phase I and II enzymes but also interacts with other nuclear receptor signaling pathways. A cell based HepG2-AhR-luc assay (HG2L7.5c1 cell line, developed by Dr. Michael S. Denison, University of California at Davis, was used to assess the activation of AhR. HepG2 (human hepatocellular carcinoma) cells were stably transfected with an Ah receptor-responsive firefly luciferase reporter gene plasmid containing 20 dioxin responsive elements and luciferase reporter gene. Increased luciferase activity can be used to identify the compounds that induce AhR activation.
Tox21 Assay Protocol Summary: 4000 cells in 5 uL/well were dispensed into white wall/solid bottom 1536-well plates using a Multidrop Combi (Thermo Fisher Scientific Inc., Waltham, MA) dispenser. After the assay plates were incubated at 37C for 5 h, 23 nL of compound or DMSO vehicle was transferred to the assay plates by a pintool station (Kalypsys, San Diego, CA). The plates were incubated at 37C for 24 hr. After 1 ul/well of CellTiter-Fluor reagent (Promega, Madison, WI) was added into the assay plates using a Flying Reagent Dispenser (FRD) (Aurora Discovery, CA), the assay plates were incubated at 37C for 30 min. The fluorescence intensity in the plates was measured using a ViewLux plate reader (PerkinElmer, Shelton, CT), followed by the addition of 4 uL of ONE-Glo Luciferase Assay reagent (Promega) using an FRD (Aurora Discovery). After the assay plates were incubated at room temperature for 30 min, luminescence intensity was measured using a ViewLux plate reader (Perkin Elmer).
As to `O=c1c(-c2ccc(O)cc2)coc2cc(O)cc(O)c12`, the Potency result is “inactive and 12.2 µM (active)”.
As for `CC(=O)OC/C=C(C)/C=C/C=C(C)/C=C/C1=C(C)CCCC1(C)C`, the Potency entry was “inactive”.
Consider `COCC(C)N` (stereo not given), for which the Potency entry is “inactive”.
The value for `CCN1CCCC1=O` was “inactive”.
`C[C@]12C=CC(=O)C=C1CC[C@@H]1[C@@H]2C(=O)C[C@@]2(C)[C@H]1CC[C@]2(O)C(=O)CO`: the Potency entry was “inactive”.
On to `O=[N+]([O-])c1ccc(O)cc1`, for which the Potency entry was “inactive”.
For the compound `CCN(CC)CCOC(=O)c1ccc(N)cc1`, the Potency entry was “inactive”.
With `OCCCc1ccccc1`, the Potency result is “inactive”.
In the case of `C=C(C)OC(C)=O`, the Potency result was “inactive”.
Turning to `O=C(O)CCCCC1CCSS1` (stereo not given), the Potency result was “inactive”.
For `CC(=O)/C=C/C1=C(C)CCCC1(C)C`, the Potency entry was “inactive”.
`NC(N)=NC(N)=NCCc1ccccc1`: the Potency result is “inactive”.
Consider `CO[C@H]1C=CO[C@@]2(C)Oc3c(C)c(O)c4c(O)c(c(/C=N/N5CCN(C)CC5)c(O)c4c3C2=O)NC(=O)/C(C)=C\C=C[C@H](C)[C@H](O)[C@@H](C)[C@@H](O)[C@@H](C)[C@H](OC(C)=O)[C@@H]1C`, for which the Potency result was “inactive”.
On to `C/C=C/c1ccc(O)c(OC)c1`, for which the Potency entry was “inactive”.
The value for `Cn1cnc2c1c(=O)[nH]c(=O)n2C` was “inactive”; that for `COc1ccccc1NC(=O)CC(C)=O` was 47.9 µM (active) and 27.3 µM (active); that for `COc1cc2c(c(OC)c1OC)-c1ccc(OC)c(=O)cc1[C@@H](NC(C)=O)CC2` was “inactive”.
With `C=CCOC(=O)CC(C)C`, the Potency result is “inactive”.
As for `NC(=O)NO`, the Potency entry is “inactive”.
As for `CC(=O)Oc1ccccc1C(=O)O`, the Potency result was “inactive”.
As for `CC1(C)O[C@@H]2[C@@H](CO[C@@]3(COS(N)(=O)=O)OC(C)(C)O[C@@H]23)O1`, the Potency entry is “inactive”.
The entry for `OC[C@@H](O)[C@@H](O)[C@H](O)[C@H](O)CO` is “inactive”; for `COc1cc(C=O)ccc1O` it is “inactive”.
As for `O=C(O)Cc1cccc2ccccc12`, the Potency result was “inactive”.
For the compound `CCCCOCCOCCOC(C)=O`, the Potency entry was “inactive”.
Turning to `CN(C)Cc1cc(CN(C)C)c(O)c(CN(C)C)c1`, the Potency result is “inactive”.
`NC(=O)N/N=C/c1ccc([N+](=O)[O-])o1`: the Potency entry was “inactive and 19.3 µM (active)”.
The value for `CCCCNC(=O)NS(=O)(=O)c1ccc(N)cc1` was “inactive”.
Take `CCCCOCCOCCSC#N`: the Potency result is “inactive”.
The value for `O=C1CCCCCN1` was “inactive”; that for `CCOC(=O)C(C)(C)Oc1ccc(Cl)cc1` was “inactive”; that for `C1CNCCN1` was “inactive”.
`COc1ccc(O)cc1`: the Potency entry was “inactive”.
With `COc1ccccc1O`, the Potency result is “inactive”.
For `CC(C)(C)CC(C)(C)c1ccc(O)c(-n2nc3ccccc3n2)c1`, the Potency result was “inactive”.
The entry for `COC(=O)C1CCC(C(=O)OC)CC1` (stereo not given) is “inactive”; for `Cc1cccc(C)c1O` it is “inactive”.
As to `Nc1ccc(N=Nc2ccccc2)c(N)n1`, the Potency was 13.3 µM (active) and 13.8 µM (active) and 34.4 µM (active).
As for `Oc1cccc(O)c1`, the Potency entry is “inactive”.
`COc1cc(O)c(C(=O)c2ccccc2)cc1S(=O)(=O)O`: the Potency result is “inactive”.

For the origin of these results see PubChem BioAssay (Tox21).
